A selection: hits, their analogues and other compounds. The true share with any hit is near 3.2%.
PAX8 reporter: lowers PAX8-driven luciferase in RMG-I cells; RMG-I TPO-luciferase reporter, SteadyGlo, 24 h; inhibition, % at 12.6 µM; hit rate 1.2% among 360,000; AID 652154;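 active = mean replicate inhibition at least 60% with every replicate also reaching 60%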;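 note: luciferase light reporting Pax8 driven TPO promoter activity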
EBV LMP1 NFkB: reduces LMP1-driven NF-kappaB luciferase signal. LMP1-induced NF-kappaB luciferase reporter cells, luminescence. inhibition, % at 12.5 µM. hit rate 0.69% among 350,000; in the data active = inhibition above about 41%
EWS-Fli inh: blocks EWS/Fli oncoprotein-driven transcription; A673 NR0B1-luciferase reporter, viability-normalised; inhibition, % at 12.6 µM; hit rate 0.67% among 350,000; AID 651661;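 active = mean inhibition of at least 50% after viability correction, with every replicate also passing that limit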;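 note: firefly luciferase signal divided by Alamar Blue viability fluorescence both relative to DMSO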
TWEAK Fn14 block: TWEAK-Fn14 signaling inhibition | TWEAK-stimulated Fn14 reporter cells, luciferase luminescence, 8 h | inhibition, % at 10 µM | hit rate 2% among 360,000; in the data active = inhibition above about 50%
LGR2 inh: inhibitors of bursicon-induced Drosophila LGR2 receptor cAMP signaling. hit rate 0.35% among 380,000. AID 720647. inhibition, % at 9.99 µM. HEK293 LGR2, CRE-luciferase, bursicon-stimulated, 4 h;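 active = drop in luminescence signal, shown as inhibition above about 50% in the replicate tests, limit read from the data, passing the limit was not always enough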;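 note: agonist challenge used bursicon conditioned medium at about half maximal strength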
TROY NFkB inh: TROY signaling inhibition; Q293 LMP1-TROYcd NF-kB luciferase reporter, 4 h; inhibition, % at 10 µM; hit rate 0.98% among 360,000; AID 1347056;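 active = compounds whose plate-normalised and pattern-corrected inhibition of the luciferase reporter signal at the single screening dose is 50% or more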
DNA binder FP: small molecule DNA binding by fluorescence polarization; shares compounds with EWS-Fli inh; salmon sperm DNA acridine orange fluorescence polarization; AC35, µM (doses to about 68 µM); hit rate 2% among 640;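 active = fitted curve reaches a 35% signal fall AC35 below twice the sample's top valid tested dose, actives reach about 48 µM in these data; inactive = the rest, including activity in the rising direction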;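 note: lower polarization ratio signals compound binding to DNA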
Hits are given with their value.

`S=C(NCCN1CCOCC1)Nc1ccccc1Cl` gave PAX8 reporter inactive, EBV LMP1 NFkB inactive, EWS-Fli inh 83, TWEAK Fn14 block inactive, LGR2 inh inactive, TROY NFkB inh inactive and DNA binder FP inactive.
Screening Cc1ccc(C(=O)O/N=C(\N)c2ccccn2)cc1 returned PAX8 reporter 105, EBV LMP1 NFkB 79, EWS-Fli inh 52, TWEAK Fn14 block 103, LGR2 inh 101, TROY NFkB inh 84 and DNA binder FP inactive.
COc1ccc(OC)c(/C=C/c2ccnc3ccccc23)c1 was read as PAX8 reporter inactive, EBV LMP1 NFkB inactive, EWS-Fli inh 70, TWEAK Fn14 block inactive, LGR2 inh inactive, TROY NFkB inh inactive and DNA binder FP inactive.
Screening CO[C@H]1CN(C)C(=O)c2ccc(NC(=O)c3ccc(-c4ccccc4)cc3)cc2OC[C@H](C)NC[C@H]1C returned PAX8 reporter inconclusive, EWS-Fli inh 83, LGR2 inh inactive and DNA binder FP inactive.
Screening O=C(c1ccccc1)N1CC2(C1)[C@H](c1ccccc1)[C@@H](CO)N2Cc1cccnc1 returned PAX8 reporter inactive, EWS-Fli inh inactive and LGR2 inh inactive.
C[C@H]1CN([C@@H](C)CO)C(=O)c2cc(N(C)C)ccc2O[C@H]1CN(C)Cc1ccc(C(=O)Nc2ccccc2N)cc1 was read as PAX8 reporter inactive, EWS-Fli inh 61, LGR2 inh inactive and DNA binder FP inactive.
For Cc1nc(N)nc(N)c1CCCc1ccc(Cl)c(Cl)c1 the results were PAX8 reporter inactive, EBV LMP1 NFkB inactive, EWS-Fli inh 75, TWEAK Fn14 block inactive, LGR2 inh inactive, TROY NFkB inh inactive and DNA binder FP inactive.
C[C@@H]1CCCCO[C@@H](CN(C)S(C)(=O)=O)[C@H](C)CN([C@H](C)CO)C(=O)c2cc(NC(=O)Nc3ccc(C(F)(F)F)cc3)ccc2O1 was read as PAX8 reporter inactive, EWS-Fli inh inactive and LGR2 inh inactive.
For COC(=O)c1c(C)[nH]c(/C=N/Nc2ccccc2)c1C the results were PAX8 reporter inactive, EBV LMP1 NFkB inactive, EWS-Fli inh 54, TWEAK Fn14 block inactive, TROY NFkB inh inactive and DNA binder FP inactive.
For CC(C)(C)OC(=O)N1CCC[C@@H]1CO the results were EBV LMP1 NFkB inactive, TWEAK Fn14 block inactive and TROY NFkB inh inactive.
C[C@@H]1CN([C@@H](C)CO)C(=O)c2cc(N(C)C)ccc2O[C@H]1CN(C)Cc1ccc(C(=O)Nc2ccccc2N)cc1 was read as PAX8 reporter inactive, EWS-Fli inh 63, LGR2 inh inactive and DNA binder FP inactive.
For CC(C)NC(=O)N(C)C[C@H]1Oc2c(NS(C)(=O)=O)cccc2C(=O)N([C@H](C)CO)C[C@@H]1C the results were PAX8 reporter inactive, EWS-Fli inh inactive and LGR2 inh inactive.
`NCC[C@H]1CC[C@H](NC(=O)CCN2CCCCC2)[C@@H](CO)O1` gave PAX8 reporter inactive, EWS-Fli inh inactive and LGR2 inh inactive.
Screening C[C@@H]1CN([C@H](C)CO)C(=O)c2cc(NS(=O)(=O)c3cccs3)ccc2O[C@H]1CN(C)S(C)(=O)=O returned EWS-Fli inh inactive and LGR2 inh inactive.
`COc1cccc(OC)c1C(=O)Nc1cc(C)nn1-c1nc2ccccc2[nH]1` gave PAX8 reporter inactive, EBV LMP1 NFkB inactive, EWS-Fli inh 59, TWEAK Fn14 block inactive, LGR2 inh inactive, TROY NFkB inh inactive and DNA binder FP inactive.
For C[C@@H]1CN([C@@H](C)CO)S(=O)(=O)c2ccc(C#CCN(C)C)cc2O[C@@H]1CN(C)Cc1ccncc1 the results were PAX8 reporter inactive, EWS-Fli inh 53, LGR2 inh inactive and DNA binder FP inactive.
C[C@H](CO)N1C[C@H](C)[C@H](CN(C)Cc2ccc(C(F)(F)F)cc2)OCCCC[C@H](C)Oc2ccc(NC(=O)Nc3ccc(F)cc3)cc2C1=O was read as PAX8 reporter inactive, EWS-Fli inh inactive and LGR2 inh inactive.
For O=C1C(=O)N(Cc2cccs2)c2ccccc21 the results were PAX8 reporter inactive, EBV LMP1 NFkB inactive, EWS-Fli inh 65, TWEAK Fn14 block inactive, LGR2 inh inactive, TROY NFkB inh inactive and DNA binder FP inactive.
`CCOc1ccc(C2C(C#N)=C(N)SC(N)=C2C#N)cc1OCC` gave EBV LMP1 NFkB inactive, TWEAK Fn14 block inactive and TROY NFkB inh inactive.
CCCN(C)C[C@@H]1Oc2cc(C3=CCCCC3)ccc2S(=O)(=O)N([C@@H](C)CO)C[C@H]1C was read as PAX8 reporter inactive and EWS-Fli inh inactive.
For C[C@@H]1CCCCO[C@@H](CN(C)Cc2ccc(C(F)(F)F)cc2)[C@@H](C)CN([C@@H](C)CO)C(=O)c2cc(NC(=O)Cc3ccccc3)ccc2O1 the results were PAX8 reporter inactive, EWS-Fli inh inactive and LGR2 inh inactive.
For COc1ccc(C2=Nn3c(nnc3-c3ccccc3OC)SC2)cc1OCC1CC1 the results were PAX8 reporter 78, EBV LMP1 NFkB inactive, EWS-Fli inh 62, TWEAK Fn14 block inactive, LGR2 inh inactive, TROY NFkB inh inactive and DNA binder FP inactive.
CCCC#Cc1cnc2c(c1)C(=O)N([C@H](C)CO)C[C@H](C)[C@H](CN(C)Cc1ccccc1)O2 was read as LGR2 inh inactive.
Screening CCCn1nnc(NC(=S)NC(=O)C(C)(C)C)n1 returned PAX8 reporter inactive, EBV LMP1 NFkB inactive, EWS-Fli inh 87, TWEAK Fn14 block inactive, LGR2 inh inactive, TROY NFkB inh inactive and DNA binder FP inactive.
`C[C@@H]1CCCCO[C@@H](CN(C)Cc2ccc(Cl)c(Cl)c2)[C@@H](C)CN([C@H](C)CO)C(=O)c2cc(N(C)C)ccc2O1` gave PAX8 reporter inactive and LGR2 inh inactive.
`CC(=O)ON=C1C=CC(=C(C#N)c2ccccc2)C=C1` gave PAX8 reporter 71, EWS-Fli inh 56, TWEAK Fn14 block inactive, LGR2 inh inactive, TROY NFkB inh inactive and DNA binder FP inactive.
C[C@@H]1CN([C@H](C)CO)C(=O)c2cc(NC(=O)CCCCCC(=O)Nc3ccccc3N)ccc2O[C@H]1CN(C)S(=O)(=O)c1ccc(Cl)cc1 was read as EWS-Fli inh 52, LGR2 inh inactive and DNA binder FP inactive.
For CCCCOc1ccc(N=Cc2cccs2)cc1 the results were PAX8 reporter inactive, EBV LMP1 NFkB inactive, EWS-Fli inh inactive, TWEAK Fn14 block inactive, LGR2 inh inactive and TROY NFkB inh inactive.

Compound activity from PubChem.
